# About 1,900 (0.58%) of roughly 330,000 compounds were called active. About 4% were inconclusive and are not listed. These entries were drawn from the full list. Entries with a potency or affinity are not part of this list. Values without a mark were called inactive. No stated cut-off is given here; in the data, inconclusive means inhibition above about 70% without an active follow-up result; inactive means below that.
# Test: M. tuberculosis growth inhibition, HTS (AID 449762);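 further: bacterial growth assessed after seven days of incubation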
# Details: M. tuberculosis H37Rv growth inhibition, 7H9 media; at 25 µM; hits give high values
row,Structure (SMILES),inhibition [%]
1,O=C(Nc1ccn(Cc2c(F)c(F)cc(F)c2F)n1)c1ccc(COc2ccccc2Cl)cc1,0.39
2,O=C(Nc1ccn(Cc2c(F)c(F)c(F)c(F)c2F)n1)c1ccc(COc2ccccc2Cl)cc1,-14
3,CCCOC(=O)C1NC(=O)N2C(C(=O)OCCC)C(C)(C)S[C@H]12 (stereo partly drawn),-1.23
4,c1ccc(CSc2ccc(-c3ccccn3)nn2)nc1,7.58
5,c1ccc(-c2ccc(SCc3cccnc3)nn2)nc1,-8.38
6,CC(=O)c1ccc(NC(=O)C(C)Sc2nnc3ccccn23)cc1 (stereo not drawn),-6.02
7,C=CCn1c(O)c(N=Nc2ccccc2C)c2ccccc21,53.8
8,C=CCn1c(O)c(N=Nc2ccccc2)c2ccccc21,19.4
9,O=C(Nc1ccc(C(=O)N2CCCC2)cc1)Nc1ccc(Cl)cc1Cl,-2.35
10,CC(C)c1nc(NCCO)c2nnn(Cc3ccccc3)c2n1,-8.58
11,COc1ccc(-n2nc(C(=O)NCC(=O)Nc3cc(C)ccc3OC)c3ccccc3c2=O)c(OC)c1,12.5
12,c1ccc(Cn2c[n+](Cc3ccccc3)c3ccccc32)cc1,2.04
13,Cc1ccc(OCC(O)CN2CCN(c3ccc(C)cc3)CC2)cc1 (stereo not drawn),10.5
14,CO/N=C/CC(=O)Nc1ccc(F)cc1F,-4.1
15,O=C(CCNC(=O)c1ccc([N+](=O)[O-])cc1)Nc1ccc(F)cc1F,17.9
16,O=C(COC(=O)c1ccc(F)cc1F)NCc1ccc2c(c1)OCO2,2.2
17,C=CCOc1ccc(C2=NOC(C(=O)Nc3ccc4c(c3)OCCO4)C2)cc1OC (stereo not drawn),4.17
18,O=C(Nc1ccc2c(c1)OCCO2)C1CC(c2ccc(F)cc2)=NO1 (stereo not drawn),-3.61
19,COc1cccc(-c2nnc3sc(C4CCCCC4)nn23)c1,66.4
20,COc1ccccc1-c1nnc2sc(C3CCCCC3)nn12,-3.09
21,CC(CN1CCCC1)OC(=O)c1ccc(Cl)cc1Cl (stereo not drawn),4.38
22,CCCCNC(=S)N1CCN(c2ccc(C(C)=O)cc2)CC1,7.05
23,CC(=O)c1ccc(N2CCN(C(=S)NCCCN(C)C)CC2)cc1,3.66
24,COc1ccc(-c2sc(Nc3ccccc3)n[n+]2-c2ccc(F)cc2)c(C)c1C,1.59
25,CC(C)c1ccccc1NC(=O)CC1(CC(=O)O)CCCC1,-1.9
26,Cc1ccc(N2C(=O)[C@@H]3Cc4ccccc4CN3C2=O)cc1,1.44
27,O=[N+]([O-])c1c(C(Cl)Cl)nn(-c2ccccc2)c1N1CCCC1,-9.83
28,O=[N+]([O-])c1c(C(Cl)Cl)nn(-c2ccccc2)c1N1CCOCC1,5.81
